The source made the active and inactive calls.
Molecular target: Homeobox protein Hox-A13 (Mus musculus) (UniProt Q62424)
Assay: disruptors of Hoxa13 oligonucleotide interaction – biochemical, fluorescence polarization, labeled oligonucleotide, primary screen (AID 1185)
Conditions: Hoxa13:DNA binding, 15 min, higher = more signal, called active from +8 up or from −8 down

Sequence of Homeobox protein Hox-A13 (Mus musculus) (Q62424 whole entry, looked up): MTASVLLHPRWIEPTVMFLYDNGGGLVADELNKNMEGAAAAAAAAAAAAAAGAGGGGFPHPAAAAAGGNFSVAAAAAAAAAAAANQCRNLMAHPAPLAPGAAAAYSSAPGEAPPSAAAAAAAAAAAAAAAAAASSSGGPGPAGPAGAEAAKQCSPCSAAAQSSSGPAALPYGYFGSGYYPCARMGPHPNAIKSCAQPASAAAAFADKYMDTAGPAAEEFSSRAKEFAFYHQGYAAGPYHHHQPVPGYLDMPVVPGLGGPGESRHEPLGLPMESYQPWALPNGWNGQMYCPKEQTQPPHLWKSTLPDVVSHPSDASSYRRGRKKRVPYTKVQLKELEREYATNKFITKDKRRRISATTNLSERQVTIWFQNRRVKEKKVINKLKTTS

z-score, inactive:
C=C(CCCC)C(=O)CC[C@H](OC(C)=O)c1ccccc1OCCO -5.49
O=C1O[C@H](c2ccccc2)[C@H](c2ccccc2)N2[C@H]1[C@@H](C(=O)N1CCN(c3ncccn3)CC1)[C@]1(C(=O)Nc3ccccc31)[C@H]2c1ccc(O)cc1 -1.2
CO[C@H]1O[C@H](CO)[C@@H](OC(=O)Nc2ccccc2)[C@@H]2OC(=O)[C@H](Cc3ccccc3)C/C=C/C[C@@H](Cc3ccccc3)C(=O)O[C@@H]12 -2.64
C=CCNC(=O)[C@@H]1[C@H]2C(=O)O[C@H](c3ccccc3)[C@H](c3ccccc3)N2[C@H](c2ccc(O)cc2)[C@@]12C(=O)Nc1ccc(C#CC3(O)CCCCCC3)cc12 -3.49
C=CCC(OC(C)=O)[C@@H]1[C@@H](N(Cc2ccc(-c3cccc(C(F)(F)F)c3)o2)C(=O)Cc2ccc(F)cc2)c2cc(OCCCO)ccc2N1C(=O)c1ccc2ccccc2n1 (stereo not given in full) -2.08
CO[C@H]1O[C@H](CO)[C@@H](OC(=O)Nc2ccc(C(F)(F)F)cc2)[C@H](OC(=O)Nc2ccccc2-c2ccccc2)[C@@H]1OC(=O)Nc1ccccc1-c1ccccc1 -4.13
CCCCC(=C=CC[C@H](O)c1ccc(OCCO)cc1)C[C@H](O)c1ccccn1 -5.18
NC(=O)[C@@]1(CCS(=O)(=O)c2ccccc2)COC(c2ccc(OCCCO)cc2)=N1 -4.75
CC(=O)NCCCC[C@@H]1NC(=O)[C@@H]2C[C@H](C(=O)NCCCCCC[N+](C)(C)C)[C@H](c3ccc(O)cc3)N2C1=O -2.45
O=C1C2C=CC(C(O)c3cccc(O)c3)N(Nc3ccccc3F)C2C(=O)N1c1ccccc1 (stereo not given) -3.57
COCCOC(=O)N1C(=O)[C@@]2(c3cc(C#CCCO)ccc31)[C@H](C(=O)N1CCN(c3ncccn3)CC1)[C@H]1C(=O)O[C@H](c3ccccc3)[C@H](c3ccccc3)N1[C@@H]2c1ccc(O)cc1 -2.3
COc1cccc(OC)c1C(=O)O[C@H]1[C@@H]2OC(=O)[C@H](Cc3cccc(Br)c3)C/C=C/C[C@@H](Cc3cccc(Br)c3)C(=O)O[C@H]2[C@@H](OC)O[C@@H]1CO -4.16
COc1ccc([Si](C)(C)[C@@H]2[C@@H](CCO)O[C@]3(C(=O)N(Cc4ccccc4)c4ccc(N5C(=O)c6ccccc6Oc6ccccc65)cc43)[C@H]2C)cc1 -1.08
CC(C)CNC(=O)[C@@H]1c2ccccc2C(=O)N(CC23CC4CC(CC(C4)C2)C3)[C@H]1c1ccc(CO)cc1 -3.84
C=C(COC)/C(=C/C[C@H](OC(=O)c1ccncc1)c1cccc(OCCO)c1)c1cnc2ccccc2c1 -4.94
CN1C(=O)C2C=CC(C(O)c3ccc(-c4ccccc4)s3)N(Nc3ccccc3)C2C1=O (stereo not given) -4.68
COc1ccc(NC(=O)O[C@H]2[C@H](OC(=O)Nc3ccc4c(c3)OCO4)[C@H](OC(=O)Nc3ccc4c(c3)OCO4)[C@@H](OC)O[C@@H]2CO)cc1 -4.94
C=CCOC(=O)[C@H]1[C@@H]2C(=O)O[C@@H](c3ccccc3)[C@@H](c3ccccc3)N2[C@@H](c2ccc(OCCOC(=O)[C@H]3C[C@H]4C(=O)NCC(=O)N4[C@H]3c3ccc(O)cc3)cc2)[C@]12C(=O)Nc1ccc(I)cc12 2.46
COCCOC(=O)N1C(=O)[C@@]2(c3cc(C#CC4=CCCCC4)ccc31)[C@H](C(=O)N1CCN(c3ncccn3)CC1)[C@H]1C(=O)O[C@H](c3ccccc3)[C@H](c3ccccc3)N1[C@@H]2c1ccccc1OCCO 2.82
C=C(COC)C(=O)CC[C@@H](OC(C)=O)c1ccc(OCCO)cc1 -4.63
O=C1C2C=CC(C(O)c3ccc([N+](=O)[O-])cc3)N(Nc3ccccc3)C2C(=O)N1c1ccccc1 (stereo not given) -4.48
COCCCNC(=O)[C@@H]1c2ccccc2C(=O)N(C2CCCCC2)[C@H]1c1ccc(CO)cc1 -0.837
C=CCN1C(=O)[C@]2(O[C@H](CCO)[C@@H]([Si](C)(C)c3ccc(OC)cc3)[C@@H]2C)c2ccccc21 -6.69
C=CCC(OC(C)=O)[C@@H]1[C@@H](N(Cc2cc3ccccc3o2)C(=O)Cc2ccc(OC)cc2)c2cc(OCCCO)ccc2N1C(=O)Cc1ccc2ccccc2c1 (stereo not given in full) -1.62
CCOC(=O)C1=CCC(c2cc3ccccc3[nH]2)N(S(=O)(=O)c2ccccc2[N+](=O)[O-])C1 (stereo not given) -1.5
COCC1=C([C@H](O)CCc2ccccc2)[C@H](CO)n2c(=O)n(-c3ccccc3)c(=O)n2C1 -3.09
C=CCC(OC(C)=O)[C@@H]1[C@@H](N(Cc2ccc(-c3ccccc3)cc2)C(=O)c2cccc3ccccc23)c2cc(OCCCO)ccc2N1C(=O)c1ccc2ccccc2c1 (stereo not given in full) -1.33
Cc1ccc(S[C@]2(C(=O)NCCN3CCOCC3)CC(=O)N(C3CCCCC3)[C@@H]2c2ccc(CO)cc2I)cc1 -5.68
CCOC(=O)C[C@H]1[C@H](OC(=O)c2cc3ccccc3oc2=O)[C@@H](NC(=O)C2CCCCC2)c2cc(OCCCO)ccc2N1C(=O)Cc1ccc(OC)cc1 -4.22
CC(=O)n1cc(C(O)C2C=CC3C(=O)N(c4ccccc4)C(=O)C3N2Nc2ccccc2F)c2ccccc21 (stereo not given) -4.01
NC(=O)NCC#Cc1ccc2c(c1)[C@]1(C(=O)N2)[C@H](C(=O)Nc2nc3ccccc3s2)[C@H]2C(=O)O[C@H](c3ccccc3)[C@H](c3ccccc3)N2[C@@H]1c1ccc(OCCO)cc1 0.217
[N-]=[N+]=Nc1ccccc1[C@@H]1OC(c2ccc(OCCCO)cc2)=N[C@]1(Cc1ccccc1)C(N)=O -5.43
NC(=O)NCC#Cc1ccc2c(c1)[C@]1(C(=O)N2)[C@H](C(=O)N2CCCCCCC2)[C@H]2C(=O)O[C@H](c3ccccc3)[C@H](c3ccccc3)N2[C@@H]1c1ccc(O)cc1 -0.376
COC(=O)C1=CC(CCCO)=CC(C2CC2)N(Cc2cccc(OC(F)(F)F)c2)C=C1C(=O)OC (stereo not given) -7.83

z-score, active:
COCCOC(=O)N1C(=O)[C@@]2(c3cc(C#CC4(O)CCCCCC4)ccc31)[C@H](c1ccc(OCCO)cc1)N1[C@H](c3ccccc3)[C@H](c3ccccc3)OC(=O)[C@H]1[C@@H]2C(=O)N1CCCCCCC1 -13.3

Source: PubChem BioAssay
